# Measured values published in PubChem BioAssay (EPA / NIEHS).
# Calls of active or inactive are those of the source. How the source made its calls: active means hit-call score of the fitted dose curve at least 0.9, where 1 is the maximum; inactive means score below 0.9.
# How the values were obtained:
# [1] = ATG_E_Box_CIS: Attagene CIS-FACTORIAL HepG2 Assay for human Enhancer Box (E-box) (AID 2282936); details: HepG2 E-box cis-reporter transcription, actives raise or lower the signal
# Outline: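 Fluorescent reporter fragments separated by capillary electrophoresis gave the signal; mRNA came from HepG2 cells transfected with cis-element reporters and treated 24 h. Curves fitted bidirectionally relative to DMSO controls.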
# [2] = ATG_M_61_CIS: Attagene CIS-FACTORIAL HepG2 Assay for M61 Transcription Factor (Internal Marker) (AID 2282937); details: HepG2 Attagene CIS-FACTORIAL M61 internal marker reporter; actives raise or lower the signal
# Outline: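 Human liver HepG2, transient MRTU transfection (cis promoter elements), 24 h compound. Total RNA → oligo(dT) RT → PCR → FAM label → HpaI → CE. Internal background marker; bidirectional fitting, DMSO = baseline.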
# [3] = ATG_EGR_CIS: Attagene CIS-FACTORIAL HepG2 Assay for human Early Growth Response 1 (EGR1) (AID 2282938); details: HepG2 Attagene CIS-FACTORIAL EGR reporter mRNA; actives raise or lower the signal
# Outline: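 Transient transfection of human HepG2 with multiple cis-regulated reporter units, chemical exposure 24 h, total RNA isolated. Reverse transcription, PCR, fluorescent labelling and capillary electrophoresis quantify reporter transcripts; activity fitted bidirectionally against DMSO.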
# [4] = ATG_M_19_CIS: Attagene CIS-FACTORIAL HepG2 Assay for M19 Transcription Factor (Internal Marker) (AID 2282939); details: HepG2 Attagene CIS-FACTORIAL M19 internal marker reporter; actives raise or lower the signal
# Outline: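 Signals come from fluorescence of labelled reporter-specific PCR fragments resolved by capillary electrophoresis, following 24 h treatment of HepG2 cells transfected with cis-promoter reporter units; activity was fitted in both directions relative to DMSO.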
# [5] = ATG_Ets_CIS: Attagene CIS-FACTORIAL HepG2 Assay for human Erythroblast Transformation Specific (ETS) (AID 2282941); details: HepG2 ETS cis-reporter transcription, actives raise or lower the signal
# Outline: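 Multiplexed reporter transcript profiling: HepG2, 24 h treatment, total RNA to cDNA, PCR, 6-FAM labelling, HpaI cut, capillary electrophoresis. Gain- or loss-of-signal fitted against DMSO.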
# [6] = target: Hepatocyte nuclear factor 3-beta (Homo sapiens) (UniProt Q9Y261); assay: ATG_FoxA2_CIS: Attagene CIS-FACTORIAL HepG2 Assay for human Forkhead box A2 (FOXA2) (AID 2282942); details: HepG2 cis-reporter transcription factor activity, 24 h; actives raise or lower the signal
# Sequence of Hepatocyte nuclear factor 3-beta (Homo sapiens) (Q9Y261 whole entry, looked up): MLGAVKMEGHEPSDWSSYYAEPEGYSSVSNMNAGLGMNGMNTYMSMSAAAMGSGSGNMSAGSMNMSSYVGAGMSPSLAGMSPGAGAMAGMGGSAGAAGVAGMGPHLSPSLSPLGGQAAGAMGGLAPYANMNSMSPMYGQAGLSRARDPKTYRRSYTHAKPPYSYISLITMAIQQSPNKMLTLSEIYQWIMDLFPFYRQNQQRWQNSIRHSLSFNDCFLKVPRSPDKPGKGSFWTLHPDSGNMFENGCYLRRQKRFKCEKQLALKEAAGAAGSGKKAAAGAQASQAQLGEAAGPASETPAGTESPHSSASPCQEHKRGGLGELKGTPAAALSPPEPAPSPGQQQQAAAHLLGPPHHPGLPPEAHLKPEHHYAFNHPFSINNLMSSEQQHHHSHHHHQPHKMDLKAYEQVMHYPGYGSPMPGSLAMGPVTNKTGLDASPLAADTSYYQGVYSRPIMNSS
# Outline: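 Transient MRTU transfection of HepG2 liver cells; 24 h treatment; total RNA → oligo(dT) RT → PCR → FAM primer extension → HpaI cut → CE. Bidirectional fit vs DMSO.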
# [7] = ATG_FoxO_CIS: Attagene CIS-FACTORIAL HepG2 Assay for human Forkhead box O (FoxO) (AID 2282943); details: HepG2 Attagene cis-reporter, FoxO element, mRNA; actives raise or lower the signal
# Outline: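 Endogenous transcription factor activity read from multiplexed cis-promoter reporter transcripts in transiently transfected HepG2, 24 h after dosing. Reporter RNA measured via RT-PCR plus capillary electrophoresis of FAM-labeled products; gain or loss relative to DMSO.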
# [8] = ATG_GATA_CIS: Attagene CIS-FACTORIAL HepG2 Assay for human GATA Binding Protein (AID 2282944); details: HepG2 GATA cis-element reporter, Attagene multiplex mRNA; actives raise or lower the signal
# Outline: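 After transfecting HepG2 cells with multiple cis-regulated reporter units, chemicals are dosed for 24 h; isolated RNA undergoes RT-PCR and fluorescent labeling before capillary electrophoresis, with activity expressed against DMSO.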
# [9] = ATG_GLI_CIS: Attagene CIS-FACTORIAL HepG2 Assay for human Zinc Finger Protein GLI1 (AID 2282945); details: HepG2, Attagene cis-factorial reporter mRNA, GLI element; actives raise or lower the signal
# Outline: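 Bidirectional curve fits relative to DMSO, using reporter mRNA levels from RT-PCR plus capillary electrophoresis. Cells were HepG2 transiently carrying cis-regulated reporter constructs, harvested 24 h after dosing.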
# [10] = target: Bile acid receptor (Homo sapiens) (UniProt Q96RI1); assay: ATG_IR1_CIS: Attagene CIS-FACTORIAL HepG2 Assay for human Nuclear Receptor Subfamily 1 Group H Member 4 (NR1H4), IR1 submotif (AID 2282946); details: IR1 reporter transcription, actives raise or lower the signal
# Sequence of Bile acid receptor (Homo sapiens) (Q96RI1 whole entry, looked up): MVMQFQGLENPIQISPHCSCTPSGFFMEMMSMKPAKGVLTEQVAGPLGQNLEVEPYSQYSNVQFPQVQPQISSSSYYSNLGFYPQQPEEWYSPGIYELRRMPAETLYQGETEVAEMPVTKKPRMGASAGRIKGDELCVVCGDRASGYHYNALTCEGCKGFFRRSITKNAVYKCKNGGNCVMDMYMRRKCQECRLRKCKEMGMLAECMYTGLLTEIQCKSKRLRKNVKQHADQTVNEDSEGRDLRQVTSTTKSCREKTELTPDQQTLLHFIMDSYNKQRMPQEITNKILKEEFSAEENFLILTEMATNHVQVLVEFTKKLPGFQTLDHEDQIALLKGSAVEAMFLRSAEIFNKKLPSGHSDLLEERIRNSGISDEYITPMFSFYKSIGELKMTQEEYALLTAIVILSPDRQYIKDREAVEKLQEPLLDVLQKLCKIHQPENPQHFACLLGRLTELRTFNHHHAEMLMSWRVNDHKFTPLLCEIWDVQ
# Outline: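 HepG2 cells transiently transfected with multiplexed cis-element reporter units read endogenous transcription factor activity. After 24 h compound exposure, reporter mRNA was quantified by RT-PCR, fluorescent labelling, HpaI digestion and capillary electrophoresis; bidirectional fitting versus DMSO baseline.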
# [11] = ATG_GRE_CIS: Attagene CIS-FACTORIAL HepG2 Assay for human Glucocorticoid Response Elements (GRE) (AID 2282947); details: HepG2 GRE cis-reporter, Attagene multiplex mRNA; actives raise or lower the signal
# Outline: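 Multiplexed cis-reporter mRNA induction, HepG2, 24 h post-dose. RT-PCR, FAM-labelled, HpaI-digested amplicons by CE. Bidirectional fit vs DMSO.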
# [12] = ATG_ISRE_CIS: Attagene CIS-FACTORIAL HepG2 Assay for human Interferon Regulatory Factor 1 (IRF1) binding to an Interferon-Stimulated Response Element (ISRE) (AID 2282948); details: HepG2 ISRE cis-reporter (Attagene), mRNA transcription readout; actives raise or lower the signal
# Outline: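 Signal reflects induction or loss of ISRE-linked reporter mRNA in transiently transfected HepG2 cells after a 24 h treatment, detected by fluorescent RT-PCR fragments on capillary electrophoresis and normalised to DMSO.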
# [13] = ATG_M_32_CIS: Attagene CIS-FACTORIAL HepG2 Assay for M32 Transcription Factor (Internal Marker) (AID 2282949); details: HepG2 Attagene cis-factorial M32 reporter, mRNA; actives raise or lower the signal;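 further: background control marker of the multiplexed CIS panel rather than a real target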
# Outline: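 Using DMSO as baseline, bidirectional curve fits were applied to reporter mRNA signals. These came from transiently transfected HepG2 cells exposed for 24 h, with RNA analysed by RT-PCR, FAM primer extension, HpaI digestion and CE.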
# [14] = ATG_M_06_CIS: Attagene CIS-FACTORIAL HepG2 Assay for M06 Transcription Factor (Internal Marker) (AID 2282950); details: HepG2 Attagene CIS-FACTORIAL M06 internal marker reporter; actives raise or lower the signal
# Outline: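 HepG2 liver cells, 24 h exposure. Reporter transcripts from transfected cis-element constructs quantified by RT-PCR/capillary electrophoresis fluorescence. Bidirectional curve fit against DMSO.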
# [15] = target: Hypoxia-inducible factor 1-alpha (Homo sapiens) (UniProt Q16665); assay: ATG_HIF1a_CIS: Attagene CIS-FACTORIAL HepG2 Assay for human Hypoxia Inducible Factor 1 (HIF1A) (AID 2282951); details: HepG2 Attagene cis-factorial HIF1a reporter transcription; actives raise or lower the signal
# Sequence of Hypoxia-inducible factor 1-alpha (Homo sapiens) (Q16665 whole entry, looked up, the tested form may be a part): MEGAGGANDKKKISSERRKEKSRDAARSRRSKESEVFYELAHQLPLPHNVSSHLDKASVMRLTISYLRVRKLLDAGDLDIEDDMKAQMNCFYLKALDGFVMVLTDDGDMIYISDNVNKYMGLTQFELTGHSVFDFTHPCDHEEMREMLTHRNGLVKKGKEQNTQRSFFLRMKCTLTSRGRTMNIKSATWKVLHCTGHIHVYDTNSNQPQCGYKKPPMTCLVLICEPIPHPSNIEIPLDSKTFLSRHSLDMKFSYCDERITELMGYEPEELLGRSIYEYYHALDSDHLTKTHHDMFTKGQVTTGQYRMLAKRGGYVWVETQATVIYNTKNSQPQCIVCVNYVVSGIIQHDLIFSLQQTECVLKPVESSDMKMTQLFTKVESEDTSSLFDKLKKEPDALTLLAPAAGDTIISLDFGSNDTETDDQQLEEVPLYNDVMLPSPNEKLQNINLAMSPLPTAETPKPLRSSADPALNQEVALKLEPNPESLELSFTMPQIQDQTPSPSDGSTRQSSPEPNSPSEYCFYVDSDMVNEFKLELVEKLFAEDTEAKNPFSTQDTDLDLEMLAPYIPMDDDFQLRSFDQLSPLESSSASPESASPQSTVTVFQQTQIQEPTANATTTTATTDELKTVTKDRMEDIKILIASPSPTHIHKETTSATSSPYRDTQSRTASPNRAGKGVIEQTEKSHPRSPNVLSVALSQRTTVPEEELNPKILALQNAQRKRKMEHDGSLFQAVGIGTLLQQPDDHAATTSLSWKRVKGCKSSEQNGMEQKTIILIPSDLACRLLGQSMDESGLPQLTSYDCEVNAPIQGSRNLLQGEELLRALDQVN
# Outline: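 Transient MRTU transfection of human HepG2 liver cells, 24 h compound treatment, then total RNA isolation, oligo(dT) reverse transcription, PCR amplification, fluorescent labelling and capillary electrophoresis of reporter fragments. Gain or loss relative to DMSO.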
# [16] = target: Hepatocyte nuclear factor 6 (Homo sapiens) (UniProt Q9UBC0); assay: ATG_HNF6_CIS: Attagene CIS-FACTORIAL HepG2 Assay for human Hepatocyte Nuclear Factor 6 (HNF6) (AID 2282952); details: HepG2 Attagene cis-factorial HNF6 reporter transcription; actives raise or lower the signal
# Sequence of Hepatocyte nuclear factor 6 (Homo sapiens) (Q9UBC0 whole entry, looked up, the tested form may be a part): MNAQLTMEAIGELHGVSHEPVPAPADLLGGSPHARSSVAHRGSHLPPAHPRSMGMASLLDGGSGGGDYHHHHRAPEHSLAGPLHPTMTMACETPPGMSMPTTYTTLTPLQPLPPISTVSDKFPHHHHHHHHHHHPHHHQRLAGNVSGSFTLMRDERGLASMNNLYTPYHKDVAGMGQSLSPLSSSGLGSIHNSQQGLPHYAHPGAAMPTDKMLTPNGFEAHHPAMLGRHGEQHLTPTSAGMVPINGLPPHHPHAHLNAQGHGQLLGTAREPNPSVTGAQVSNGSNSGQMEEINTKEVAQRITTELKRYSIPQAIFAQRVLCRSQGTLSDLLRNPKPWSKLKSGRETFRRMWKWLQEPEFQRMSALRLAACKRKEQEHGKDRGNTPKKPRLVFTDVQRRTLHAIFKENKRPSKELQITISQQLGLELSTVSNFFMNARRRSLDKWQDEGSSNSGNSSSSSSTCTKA
# Outline: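 First, HepG2 cells were transfected with the multiplexed cis reporter library and dosed with chemical for 24 h. Next, RNA was reverse-transcribed, PCR-amplified and fluorescently labelled. Finally, HpaI-digested fragments were read by capillary electrophoresis.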
# [17] = target: Heat shock factor protein 1 (Homo sapiens) (UniProt Q00613); assay: ATG_HSE_CIS: Attagene CIS-FACTORIAL HepG2 Assay for human Heat Shock Transcription Factor 1 (HSE) (AID 2282953); details: HepG2 HSE cis-reporter, Attagene RNA transcription; actives raise or lower the signal
# Sequence of Heat shock factor protein 1 (Homo sapiens) (Q00613 whole entry, looked up, the tested form may be a part): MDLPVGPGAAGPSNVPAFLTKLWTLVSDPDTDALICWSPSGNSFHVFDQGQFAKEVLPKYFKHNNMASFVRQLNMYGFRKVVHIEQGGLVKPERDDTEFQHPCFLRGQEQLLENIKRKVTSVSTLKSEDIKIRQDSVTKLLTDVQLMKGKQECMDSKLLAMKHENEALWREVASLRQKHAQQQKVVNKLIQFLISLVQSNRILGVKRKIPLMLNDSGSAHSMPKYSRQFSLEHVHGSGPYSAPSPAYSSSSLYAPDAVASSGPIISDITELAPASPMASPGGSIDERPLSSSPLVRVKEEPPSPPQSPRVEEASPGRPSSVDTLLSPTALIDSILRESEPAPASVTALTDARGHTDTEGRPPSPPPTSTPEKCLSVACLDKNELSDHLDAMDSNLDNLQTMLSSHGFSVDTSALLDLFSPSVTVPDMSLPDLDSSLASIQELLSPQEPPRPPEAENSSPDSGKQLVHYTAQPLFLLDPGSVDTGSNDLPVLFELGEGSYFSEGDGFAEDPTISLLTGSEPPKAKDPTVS
# Outline: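 Endogenous transcription factor activity captured via cis-promoter reporter units transfected into HepG2; treatment lasted 24 h. Fluorescence intensity of reporter fragments analysed with bidirectional curve fitting, DMSO baseline.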
# [18] = ATG_MRE_CIS: Attagene CIS-FACTORIAL HepG2 Assay for human Metal Responsive Element (MRE) (AID 2282954); details: HepG2 MRE cis-reporter transcription, Attagene multiplex; actives raise or lower the signal
# Outline: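 Multiplexed cis-reporter assay in human HepG2 liver cells, 24 h incubation with test chemical. Reporter transcripts measured by RT-PCR and capillary electrophoresis; values from bidirectional curve fitting versus DMSO.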
# [19] = ATG_PBREM_CIS: Attagene CIS-FACTORIAL HepG2 Assay for human Phenobarbital-responsive Enhancer Module (PBREM) (AID 2282955); details: HepG2 PBREM cis-reporter, Attagene multiplexed transcription; actives raise or lower the signal
# Outline: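 Endogenous transcription factors in human liver HepG2 cells drive a PBREM cis-element reporter, whose transcript level after 24 h treatment is quantified by RT-PCR with capillary electrophoresis; activity fitted in both directions against DMSO.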
smiles,measurement,setting,value
Nc1ccc(Cc2ccc(N)cc2)cc1,outcome,[1],inactive
same,outcome,[2],inactive
same,outcome,[3],inactive
same,outcome,[4],inactive
same,outcome,[5],inactive
same,outcome,[6],inactive
same,outcome,[7],inactive
same,outcome,[8],inactive
same,outcome,[9],inactive
same,outcome,[10],inactive
same,outcome,[11],inactive
same,outcome,[12],inactive
same,outcome,[13],inactive
same,outcome,[14],inactive
same,outcome,[15],inactive
same,outcome,[16],inactive
same,outcome,[17],inactive
same,outcome,[18],inactive
ClCCOCCCl,outcome,[1],inactive
same,outcome,[2],inactive
same,outcome,[3],inactive
same,outcome,[4],inactive
same,outcome,[5],inactive
same,outcome,[6],inactive
same,outcome,[7],inactive
same,outcome,[8],inactive
same,outcome,[9],inactive
same,outcome,[10],inactive
same,outcome,[11],inactive
same,outcome,[12],inactive
same,outcome,[13],inactive
same,outcome,[14],inactive
same,outcome,[15],inactive
same,outcome,[16],inactive
same,outcome,[17],inactive
same,outcome,[18],inactive
CS(=O)(=O)NC(=O)c1cc(Oc2ccc(C(F)(F)F)cc2Cl)ccc1[N+](=O)[O-],outcome,[1],inactive
same,outcome,[2],inactive
same,outcome,[3],inactive
same,outcome,[4],inactive
same,outcome,[5],inactive
same,outcome,[6],inactive
same,outcome,[7],inactive
same,outcome,[8],inactive
same,outcome,[9],inactive
same,outcome,[10],inactive
same,outcome,[12],inactive
same,outcome,[13],inactive
same,outcome,[14],inactive
same,outcome,[15],inactive
same,outcome,[16],inactive
same,outcome,[17],inactive
same,outcome,[18],inactive
Nc1ccc([N+](=O)[O-])cc1,outcome,[1],inactive
same,outcome,[2],inactive
same,outcome,[3],inactive
same,outcome,[4],inactive
same,outcome,[5],inactive
same,outcome,[6],inactive
same,outcome,[7],inactive
same,outcome,[8],inactive
same,outcome,[9],inactive
same,outcome,[10],inactive
same,outcome,[11],inactive
same,outcome,[12],inactive
same,outcome,[13],inactive
same,outcome,[14],inactive
same,outcome,[15],inactive
same,outcome,[16],inactive
same,outcome,[17],inactive
same,outcome,[18],inactive
CCN(CC)N=O,outcome,[1],inactive
same,outcome,[2],inactive
same,outcome,[3],inactive
same,outcome,[4],inactive
same,outcome,[5],inactive
same,outcome,[6],inactive
same,outcome,[7],inactive
same,outcome,[8],inactive
same,outcome,[9],inactive
same,outcome,[10],inactive
same,outcome,[12],inactive
same,outcome,[13],inactive
same,outcome,[14],inactive
same,outcome,[15],inactive
same,outcome,[16],inactive
same,outcome,[17],inactive
same,outcome,[18],inactive
O=C(N[C@H](c1ccccc1)[C@@H]1CN2CCC1CC2)c1c(Cl)ccc(C(F)(F)F)c1Cl,outcome,[1],inactive
same,outcome,[2],inactive
same,outcome,[3],inactive
same,outcome,[4],inactive
same,outcome,[5],inactive
same,outcome,[6],inactive
same,outcome,[7],inactive
same,outcome,[8],inactive
same,outcome,[9],inactive
same,outcome,[10],inactive
same,outcome,[11],inactive
same,outcome,[12],inactive
same,outcome,[13],inactive
same,outcome,[14],inactive
same,AC50,[15],0.207 µM (active)
same,outcome,[16],inactive
same,outcome,[17],inactive
same,outcome,[18],inactive
same,outcome,[19],inactive
Cc1ccc(N)c(N)c1,outcome,[1],inactive
same,outcome,[2],inactive
same,AC50,[3],28.3 µM (active)
same,outcome,[4],inactive
same,outcome,[5],inactive
same,outcome,[6],inactive
same,outcome,[7],inactive
same,outcome,[8],inactive
same,outcome,[9],inactive
same,outcome,[11],inactive
same,outcome,[12],inactive
same,outcome,[13],inactive
same,outcome,[14],inactive
same,outcome,[15],inactive
same,outcome,[16],inactive
same,outcome,[17],inactive
same,AC50,[18],29.1 µM (active)
same,outcome,[19],inactive
